According to the supplement of paper PMC12340641:

The compounds below were run on HEK293FT dCK*-only (assay: relative growth in counter assay (no AraC = 100%, AraC + DMSO = 0%); higher = more growth rescue independent of IKZF1). Conditions: compound concentration: 5 uM; AraC concentration: 0.3 uM; overnight pretreatment + 4 days AraC.
How it was run: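 Nuclei were counted by imaging after Hoechst 33342 staining on day 5, in HEK293FT cells (300/well, 384-well) expressing only an engineered kinase construct. Compound at 5 μM went in 2 h after seeding, followed after overnight at 37 °C by a nucleoside suicide substrate at 0.3 μM plus medium for 4 days. Per plate, wells lacking suicide substrate defined 100% and those with substrate plus vehicle defined 0%.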

SMILES	relative growth in counter assay [%]
C[C@]12CC[C@H](O)C[C@H]1CC[C@@H]1[C@@H]2CC[C@]2(C)[C@@H](C3=CC(=O)OC3)CC[C@]12O [digitoxigenin]	-34.6
Oc1c(I)cc(I)cc1I	4.58
ClC(C=C3)=C(Cl)C=[C@@]3[C@H]2C1=CC=CC=C1[C@H](NC)C2 [indatraline]	0.14
CC(=O)OC[C@]12CCC(C)=C[C@H]1O[C@@H]1[C@H](O)[C@@H](OC(C)=O)[C@@]2(C)[C@@]12CO2 [Diacetoxyscirpenol]	-34.2
CC[C@H]1C2CC3[C@@H]4N(C)c5ccccc5[C@]45C[C@@H](C2C5O)N3[C@@H]1O (stereo partly specified)	5.04
CC[C@H]1CN2CCc3cc(OC)c(OC)cc3C2C[C@@H]1CC1NCCc2cc(OC)c(OC)cc21 (stereo partly specified)	-34.9
O=c1[nH]c2ccccc2n1C1CCN(CCCC(c2ccc(F)cc2)c2ccc(F)cc2)CC1 [Pimozide]	-9.38
CO[C@H]1C[C@H](O[C@H]2CC[C@@]3(C)[C@H](CC[C@@H]4[C@@H]3CC[C@]3(C)[C@@H](C5=CC(=O)OC5)[C@@H](OC(C)=O)C[C@]43O)C2)O[C@@H](C)[C@@H]1O [Oleandrin]	-35
O=c1[nH]c2ccccc2n1C1CCN(CCCC(c2ccc(F)cc2)c2ccc(F)cc2)CC1	3.23
CO[C@H]1[C@H](O)[C@H](O[C@H]2CC[C@@]3(C=O)[C@H](CC[C@@H]4[C@@H]3CC[C@]3(C)[C@@H](C5=CC(=O)OC5)CC[C@]43O)C2)O[C@@H](C)[C@@H]1O [Peruvoside]	-34.2
COc1cc2c(c(OC)c1OC)-c1ccc(OC)c(=O)cc1[C@@H](NC(C)=O)CC2	-34.4
